For 40 compounds, outcome and AC50 results are on record in PubChem BioAssay (EPA / NIEHS).

Active and inactive are the calls of the source. Rule for the calls: active = hit-call score of the fitted dose curve at least 0.9, where 1 is the maximum; inactive = score below 0.9.

The assay can be described thus: ATG_FoxO_CIS: Attagene CIS-FACTORIAL HepG2 Assay for human Forkhead box O (FoxO) (AID 2282943). Conditions: HepG2 Attagene cis-reporter, FoxO element, mRNA; actives raise or lower the signal. The method, then: ATG_CIS is a cell-based, multiplexed-readout assay that uses HepG2, a human liver cell line, with measurements taken at 24 hours after chemical dosing in a 24-well plate.ATG_FoxO_CIS is one of 52 assay component(s) measured or calculated from the ATG_CIS assay. It is designed to make measurements of mRNA induction, a form of inducible reporter, as detected with fluorescence intensity signals by Reverse transcription polymerase chain reaction (RT-PCR) and Capillary electrophoresis technology.Data from the assay component ATG_FoxO_CIS was analyzed into 1 assay endpoint. This assay endpoint, ATG_FoxO_CIS, was analyzed with bidirectional fitting relative to DMSO as the negative control and baseline of activity. Using a type of inducible reporter, measures of mRNA for gain or loss-of-signal activity can be used to understand the reporter gene at the transcription factor-level as they relate to the gene FOXO1 and FOXO3. Furthermore, this assay endpoint can be referred to as a primary readout, because this assay has produced multiple assay endpoints where this one serves a reporter gene function. To generalize the intended target to other relatable targets, this assay endpoint is annotated to the dna binding intended target family, where the subfamily is forkhead box protein.
Human liver HepG2 cells are transiently transfected with multiple reporter transcription units (MRTUs) in 6-well plates using FuGene 6 reagent (Roche; 3 ml FuGene/1 mg DNA). The MRTU constructs are regulated by a cis-regulating element (promoter). […] A major difference between the CIS and TRANS system is that in CIS activities of endogenous TFs are measured, whereas the TRANS assay evaluates changes in activities of exogenous, chimeric NR-Gal4 proteins. […] At the end of 24 hour incubation, total RNA was isolated using TriZol reagent (Invitrogen). The isolated RNA is then reverse-transcribed using oligo(dT) primer and Mo-MLV reverse transcriptase (Invitrogen) with DNAse I (Ambion) treatment for 30 min. The one-tenth of the produced cDNA was amplified by PCR using Taq DNA polymerase (Invitrogen) and two reporter sequence-specific primers. The PCR products were fluorescently labeled by primer extension with 6-arboxyfluorescein (6-FAM) 5'-labeled reporter sequence-specific primer (2 min at 95 C, 20 s at 68 C and 10 min at 72 C) and these products were digested with 5U of HpaI (New England Biolabs) for 2h at 37 C. The fragments were purified using Qiaquick PCR columns (Qiagen), analyzed on an ABI 3130xL genetic analyzer (Applied Biosystems) with peak positions identified by using a set of X-rhodamine (ROX)-labeled MapMarker1000 molecular weight standards (BioVentures). The raw capillary electrophoresis data was processed using Attagraph software (Attagene).
`CSc1c(Cl)c(Cl)c(Cl)c(Cl)c1Cl`: the call was inactive.

Turning to `c1ccc(Oc2ccccc2)cc1`, the outcome was inactive.

On to `CCCC(C)=O`, for which the call was inactive.

With `CC1(C)COCN1`, the call was inactive.

Turning to `CCc1ccc(O)c(OC)c1`, the compound was classed as inactive.

Take `CCN(CCN)c1cccc(C)c1`: the compound was called inactive.

Take `CCCCCCOC(=O)C(C)C`: the compound was called inactive.

On to `C=CCOC(=O)CCCCCC`, for which the call was inactive.

On to `CCC(=O)OCCOc1ccccc1`, for which the compound was called inactive.

With `O=C(O)c1ccc(O)cc1`, the outcome was inactive.

Regarding `CCCCCCC(CO)CCCC` (stereo not given), the compound was classed as inactive.

Broadly, the AC50 is the concentration giving half of the maximal activity seen. Regarding `CC(=O)C1(C)CC2=C(CCCC2(C)C)CC1C` (stereo not given), the half-maximal activity concentration (AC50) was 100 µM (active).

Take `CCOc1ccc(NC(=O)CC(C)O)cc1` (stereo not given): the compound was classed as inactive.

In the case of `CCCCCCCC(=O)OCCCCCC`, the compound was called inactive.

As for `OCc1cccc(Oc2ccccc2)c1`, the call was inactive.

`CCCCC(CC)(CO)CO`: the outcome was inactive.

Regarding `C=C(C)CNCC`, the compound was called inactive.

On to `CCCCCCCCCCCCS(=O)(=O)Cl`, for which the result was inactive.

As to `C=C(C)C(=O)OCCOCCOCCOCCOC(=O)C(=C)C`, the compound was classed as inactive.

For `CCc1ccc(O)cc1`, the compound was classed as inactive.

In the case of `O=C(Nc1ccc2c(O)c(N=Nc3ccc(N=Nc4ccc(S(=O)(=O)O)cc4)cc3)c(S(=O)(=O)O)cc2c1)c1ccccc1`, the outcome was inactive.

`CCCCCCCCCCCCCCCC(=O)OC/C=C(C)/C=C/C=C(C)/C=C/C1=C(C)CCCC1(C)C`: the outcome was inactive.

Take `CC(=O)O[C@@H]1C[C@@H]2CC[C@@]1(C)C2(C)C`: the result was inactive.

With `O=C(O)c1cccnc1C(=O)O`, the call was inactive.

Regarding `CCCCCCCC/C=C\CCCCCCCC(=O)OCC`, the result was inactive.

`Nc1ccc(NCCO)c([N+](=O)[O-])c1`: the compound was classed as inactive.

Turning to `CCCCCCCC(=O)OCC(O)CO` (stereo not given), the compound was called inactive.

On to `Cc1ccc(OC(=O)c2ccccc2O)cc1`, for which the compound was called inactive.

In the case of `COc1ccc(CCN2CCC(Nc3nc4ccccc4n3Cc3ccc(F)cc3)CC2)cc1`, the outcome was inactive.

`CCCCCCCCN1CCCC1=O`: the result was inactive.

For `Nc1ccc2cc(S(=O)(=O)O)cc(O)c2c1N=Nc1ccccc1C(F)(F)F`, the compound was called inactive.

Regarding `OCC#CCO`, the compound was called inactive.

For `C=CC(=O)OCCC#N`, the concentration at half-maximal activity (AC50) was 100 µM (active).

On to `CN(C)c1ccncc1`, for which the compound was classed as inactive.

`[Cl][Au]([Cl])[Cl]`: the result was inactive.

For the compound `Cc1[nH]c(=O)c(C#N)cc1-c1ccncc1`, the outcome was inactive.

With `CC1=NN(c2ccc(S(=O)(=O)O)cc2)C(=O)C1`, the result was inactive.

Turning to `COc1cc([C@@H]2c3cc4c(cc3[C@@H](O[C@@H]3O[C@@H]5CO[C@@H](C)O[C@H]5[C@H](O)[C@H]3O)[C@H]3COC(=O)[C@H]23)OCO4)cc(OC)c1O`, the compound was classed as inactive.

Take `CC(C)CCCCCCCCCCCCCCC(=O)O`: the outcome was inactive.

Take `CCc1ncc(C)[nH]1`: the result was inactive.
